# According to the supplement of paper PMC12350171:
# Counter-ions that a name gives are not always drawn.
# Tested on: Haemophilus parainfluenzae
# Experiment: growth AUC normalised to DMSO control (fraction of control); higher = less growth inhibition, active = hit call of the paper
# Settings: 20 µM;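 active = AUC significantly below DMSO controls by Student t-fit with adjusted P under 0.01; inactive = not significantly reduced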
# In short: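 Hemin and NAD were added to the medium for Haemophilus parainfluenzae. All pathogens, after two anaerobic passages, were inoculated at a starting OD578 of 0.01 into pre-reduced mGAM plates with 20 μM compound and 1% DMSO under breathable seals, and OD578 was read hourly for 24 h in three biological replicates. AUC of each growth curve was obtained with the trapezoidal rule up to the exponential-to-stationary transition and normalised to DMSO controls from the same plate.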
row,SMILES,growth AUC normalised to DMSO control
1,"CC(C)NC[C@H](O)COc1ccc(CC(N)=O)cc1 [(S,-) Atenolol]",1.01 (inactive)
2,CC(=O)CC(c1ccc([N+](=O)[O-])cc1)c1c(O)c2ccccc2oc1=O (stereo not drawn) [Acenocoumarol],0.992 (inactive)
3,CC1(C)O[C@@H]2C[C@H]3[C@@H]4CCC5=CC(=O)CC[C@]5(C)[C@@]4(F)[C@@H](O)C[C@]3(C)[C@]2(C(=O)CCl)O1 [Halcinonide],1 (inactive)
4,CN1CCOC(c2ccccc2)c2ccccc2C1 (stereo not drawn) [Nefopam hydrochloride],1 (inactive)
5,Cc1c(Cl)cccc1Nc1ncccc1C(=O)O [Clonixin lysinate],1.06 (inactive)
6,Cn1cnc2c1c(=O)[nH]c(=O)n2C [Theobromine],1.06 (inactive)
7,COC(=O)C1=C(C)NC(C)=C(C(=O)OCC(C)C)C1c1ccccc1[N+](=O)[O-] (stereo not drawn) [Nisoldipine],0.996 (inactive)
8,Cc1ccc(C)c(OCCCC(C)(C)C(=O)O)c1 [Gemfibrozil],0.971 (inactive)
9,CCc1cccc(CC)c1NC(=O)CN(CC(=O)O)CC(=O)O [Etifenin],1.01 (inactive)
10,OC(CCN1CCCCC1)(c1ccccc1)c1ccccc1 [Pridinol methanesulfonate salt],0.999 (inactive)
11,CCn1cc(C(=O)O)c(=O)c2ccc(C)nc21 [Nalidixic acid sodium salt],0.813 (active)
12,COc1ccc(OC)c(C(O)CNC(=O)CN)c1 (stereo not drawn) [Midodrine hydrochloride],1.02 (inactive)
13,CC(=O)CC(c1ccccc1)c1c(O)c2ccccc2oc1=O (stereo not drawn) [Warfarin],1.02 (inactive)
14,CCOCCn1c(N2CCCN(C)CC2)nc2ccccc21 [Emedastine difumarate],1 (inactive)
15,CCn1cc(C(=O)O)c(=O)c2cc(F)c(N3CCNCC3)cc21 [Norfloxacin],0.0519 (active)
16,CC(=O)Nc1ccc(O)cc1 [Acetaminophen],0.952 (inactive)
17,CN1CCCN=C1/C=C/c1cccc(O)c1 [Oxantel pamoate],0.916 (inactive)
18,CC(=O)N(CC(O)CN(C(C)=O)c1c(I)c(C(=O)NCC(O)CO)c(I)c(C(=O)NCC(O)CO)c1I)c1c(I)c(C(=O)NCC(O)CO)c(I)c(C(=O)NCC(O)CO)c1I (stereo not drawn) [Iodixanol],0.976 (inactive)
19,CN1CCN(C2=Nc3cc(Cl)ccc3Nc3ccccc32)CC1 [Clozapine],1.02 (inactive)

row,SMILES,growth AUC normalised to DMSO control
1,CNCCC(Oc1ccccc1OC)c1ccccc1 (stereo not drawn) [Nisoxetine hydrochloride],1.02 (inactive)
2,Nc1ccn([C@@H]2O[C@H](CO)[C@@H](O)[C@@H]2O)c(=O)n1 [Cytarabine],0.999 (inactive)
3,CCN(CC)CCNC(=O)COc1ccc(OC)cc1 [Mefexamide hydrochloride],0.985 (inactive)
4,CC1(C)S[C@@H]2[C@H](NC(=O)[C@H](N)c3ccc(O)cc3)C(=O)N2[C@H]1C(=O)O [Amoxicillin],0.0371 (active)
5,Nc1nc(O)c2ncn(CCC(CO)CO)c2n1 [Penciclovir],0.944 (inactive)
6,OC(CCN1CCCC1)(c1ccccc1)C1CCCCC1 (stereo not drawn) [Procyclidine hydrochloride],0.962 (inactive)
7,C[C@H]1O[C@@H](O[C@H]2[C@@H](O)C[C@H](O[C@H]3[C@@H](O)C[C@H](O[C@H]4CC[C@@]5(C)[C@H](CC[C@@H]6[C@@H]5C[C@@H](O)[C@]5(C)[C@@H](C7=CC(=O)OC7)CC[C@]65O)C4)O[C@@H]3C)O[C@@H]2C)C[C@H](O)[C@@H]1O [Digoxin],0.979 (inactive)
8,CC(=O)N(O)CCCCCNC(=O)CCC(=O)N(O)CCCCCNC(=O)CCC(=O)N(O)CCCCCN [Deferoxamine mesylate],1.07 (inactive)
9,CC(CCc1ccccc1)NCC(O)c1ccc(O)c(C(N)=O)c1 (stereo not drawn) [Labetalol hydrochloride],0.954 (inactive)
10,C[C@@H](c1ncncc1F)[C@](O)(Cn1cncn1)c1ccc(F)cc1F [Voriconazole],0.977 (inactive)
11,CCC(=O)OCC(=O)[C@@]1(OC(=O)CC)[C@H](C)C[C@H]2[C@H]3[C@H]([C@@H](O)C[C@@]21C)[C@@]1(C)C=CC(=O)C=C1C[C@H]3Cl [Alclometasone dipropionate],1.02 (inactive)
12,O=C(O)c1ccccc1Nc1cccc(C(F)(F)F)c1 [Flufenamic acid],0.932 (inactive)
13,O=C(O)/C=C/c1ccc(Cn2ccnc2)cc1 [Ozagrel hydrochloride],1.03 (inactive)
14,O=C(NCCNCC(O)COc1ccc(O)cc1)N1CCOCC1 (stereo not drawn) [Xamoterol hemifumarate],0.775 (inactive)
15,C[C@@H](O[C@H]1OCCN(Cc2n[nH]c(=O)[nH]2)[C@H]1c1ccc(F)cc1)c1cc(C(F)(F)F)cc(C(F)(F)F)c1 [Aprepitant],0.941 (inactive)
16,CSc1ccc2c(c1)N(CCC1CCCCN1C)c1ccccc1S2 (stereo not drawn) [Thioridazine hydrochloride],0.72 (active)
17,CC(C)(C(=O)O)c1ccc(C(O)CCCN2CCC(C(O)(c3ccccc3)c3ccccc3)CC2)cc1 (stereo not drawn) [Fexofenadine hydrochloride],1.01 (inactive)
18,CCOC(=O)NNc1nncc2ccccc12 [Todralazine hydrochloride],1.01 (inactive)
19,CCN(Cc1ccncc1)C(=O)C(CO)c1ccccc1 (stereo not drawn) [Tropicamide],0.816 (inactive)
